Molecules are shown by their SMILES. Out of some 98,000 compounds screened, about 4,900 (5%) were called active. The list comes from a sample in which actives are over-represented; it also holds similar structures and randomly drawn compounds. Unmarked numbers belong to inactive results. Cut-off read from the data, not from the text of the source: active = inhibition above about 30%; inactive = the rest.

The nature of this experiment: yeast control strain growth suppression – counter-screen for post-Golgi transport modulator project, primary screen (AID 738). The note with it: efflux-deficient yeast background strain, growth absorbance A615, 16 h; at 10 µM; active compounds read high. A general note: Counterscreens check selectivity or assay interference.
`O=C(Nc1ccccc1)c1nnsc1S(=O)(=O)c1ccc(Cl)cc1`: the inhibition was 97.8% (active).
On to `Cc1nc(SCC(=O)N2CC(=O)Nc3ccccc32)c2c(C)c(C)sc2n1`, for which the inhibition was 2.3%.
`Cc1ccc(SCC(=O)NC(=O)NCc2ccco2)c(C)c1`: the inhibition was 2.9%.
With `COC(=O)c1ccccc1OCC(=O)N1CCN(c2ccc(Cl)cc2)CC1`, the inhibition was 13.6%.
To `O=C(CCC(=O)OCc1cccc(C(=O)Oc2ccccc2)c1)Nc1cccc2ccccc12` belongs 0.79%; to `COc1ccc(-c2nc(CS(=O)CC(=O)N3CCc4ccccc4C3)c(C)o2)cc1` (centres undefined), 4.85%.
Regarding `Clc1ccc2c(c1)C1=C(C(c3ccncc3)O2)C(c2ccc(Br)cc2)n2ncnc2N1` (centres undefined), the inhibition is 44.5% (active).
`Cc1ccc(C(=O)N/C(=C/C=C/c2ccccc2)C(=O)NCc2ccco2)cc1`: the inhibition is -1.68%.
To `CCOC(=O)c1sc(C)c2c1NC(C)(c1cccc3ccccc13)NC2=O` (centres undefined) belongs 30.4% (active); to `Cc1nc(SCC(=O)c2ccccc2)c([N+](=O)[O-])[nH]1`, -2.62%; to `COc1ccc(Cl)cc1C(=O)Nc1ccc(N(C)C(C)=O)cc1`, 32.4% (active).
In the case of `COc1ccc(-c2nnc(SCC(=O)NC3CCCCC3)o2)cc1OC`, the inhibition was -2.95%.
With `CCOC(=O)N1CCN(C(=O)Cc2ccc(-n3c(=S)[nH]c4ccccc4c3=O)cc2)CC1`, the inhibition is -2.12%.
With `c1ccc2c(CSCc3nc4ccccc4[nH]3)cccc2c1`, the inhibition was 14.3%.
To `CCCCCCC(=O)Nc1nc(C)c(-c2csc(Nc3cccc(OC)c3)n2)s1` belongs 3.51%; to `CC(C)OC(=O)CN1C(=O)c2ccccc2C1=O`, 7.83%.
`O=c1c(-c2ccccc2)coc2c(CN3CCOCC3)c(O)ccc12`: the inhibition is 10.4%.
`Cc1ccc(C(=O)N2CCCC2)c(F)c1F`: the inhibition is -0.75%.
In the case of `O=c1oc2c(CN3CCCCC3)c(O)ccc2c2c1CCCCC2`, the inhibition is -5.61%.
As for `CCN(CC)C(=O)CSc1nnc(-c2cccc(OC)c2)o1`, the figure is 2.38%; as for `Cc1cc(OC(=O)c2c(Cl)cccc2Cl)nc(C)n1`, 3.63%.
For `CC(C)=CC(=O)Nc1nnc(-c2ccc(F)cc2)s1`, the inhibition was -0.29%.
As for `O=C(CSc1nnnn1C1CCCC1)Nc1ccc2c(c1)OCCO2`, the figure is -2.44%; as for `Cc1cccc(N(C(=O)Cc2cccs2)C(C(=O)NC2CCCC2)c2ccsc2)c1` (centres undefined), 2.59%; as for `O=C(Nc1ccc2ccccc2c1)Nc1ccc2snnc2c1`, 67.9% (active).
Consider `Cc1cccc(N2CCN(C(=O)CN(C)S(=O)(=O)c3ccc4c(c3)CCC(=O)N4)CC2)c1C`, for which the inhibition is 6.36%.
With `CN(C)/C=C(\C#N)C(=O)c1cccnc1Oc1ccc(F)cc1F`, the inhibition was 2.7%.
To `Cc1ccc(Oc2ccc(N)cc2)cc1` belongs 28.3%; to `CCOC(=O)c1ccc(NC(=O)CSc2ncccn2)cc1`, 31.1% (active).
In the case of `CC1=CC(C)(C)N(C(=O)CSc2nccn2C)c2cc(C)ccc21`, the inhibition is 1.07%.
For `CSc1nc2ccccc2cc1/C=C(\C#N)c1ccc(Cl)cc1Cl`, the inhibition was 24.2%.
To `CCCCNC(=S)NNC(=O)c1cc(C)on1` belongs 6.93%; to `Cc1cccc(-n2cnc(C(=O)Nc3cccnc3)c2)n1`, 31.6% (active).
For `Cc1cccc(OCc2nnc(SCc3nc4cc(C(F)(F)F)ccc4c(=O)[nH]3)o2)c1`, the inhibition was 2.6%.
Take `O=C(NCCc1ccccc1)/C(=C\c1ccc([N+](=O)[O-])cc1)NC(=O)c1ccccc1`: the inhibition was 3.12%.
Turning to `COc1ccc(CC(=O)Nc2ccc(-c3nnc(-c4ccc(C)cc4)o3)cc2)cc1`, the inhibition was 5.16%.
As for `O=C1NC(Nc2nc3ccccc3s2)(C(F)(F)F)C(=O)N1C1CCCCC1` (centres undefined), the figure is 47.7% (active).
On to `O=c1c2ccccc2oc2nc(C3CCCCC3)n(Cc3ccco3)c(=O)c12`, for which the inhibition is 78.7% (active).
Regarding `COc1cccc(C(=O)NNC(=O)c2ccccc2Br)c1`, the inhibition is 0%.
To `Cc1cc([N+](=O)[O-])c(N2CCC[C@@H]2C(=O)O)c([N+](=O)[O-])c1` belongs 18.4%.
Regarding `O=C(C(NS(=O)(=O)c1cccc2nsnc12)c1ccccc1)N1CCN(c2ccccc2)CC1` (centres undefined), the inhibition was 2.02%.
With `COCC(=O)Nc1ccc(Br)cc1`, the inhibition was 36.8% (active).
As for `Cc1ccc(-c2n[nH]c(=S)n2/N=C/c2cc3c(cc2[N+](=O)[O-])OCO3)cc1`, the figure is -11.7%; as for `COc1ccccc1-c1cc(C(=O)N2CCCCC2)no1`, 13.9%.
For the compound `Cc1ccc(-n2c(C)cc(/C=N/Nc3ccc([N+](=O)[O-])cn3)c2C)c(C)c1`, the inhibition is 3.3%.
Take `COCCCn1c(SCc2cccc(OC)c2)nc2cc(OC)c(OC)cc2c1=N`: the inhibition is 21.9%.
Regarding `COc1ccc(Cc2nnc(SCC(=O)c3cccc([N+](=O)[O-])c3)n2C)cc1`, the inhibition was 3.08%.
Consider `O=C(COC(=O)c1ccccc1SCC(=O)NC1CCCCC1)NC1CCCCC1`, for which the inhibition was 0.43%.
As for `Cc1n[nH]c(=S)n1/N=C/c1ccc(Br)o1`, the figure is 49.4% (active); as for `O=C(/C=C/c1ccccc1)c1ccoc1`, 17.6%; as for `Cc1cc(C(=O)Nc2ccccc2N2CCOCC2)c2ccccc2n1`, 6.17%.
In the case of `COc1ccc(C)cc1S(=O)(=O)NC1CCCCC1`, the inhibition is 2.46%.
As to `Cc1cccc(N2C(=O)C3C(c4ccccc4)OC4(C(=O)c5ccccc5C4=O)C3C2=O)c1` (centres undefined), the inhibition is -14.2%.
`N#Cc1c(C(F)(F)F)cc(-c2ccccc2)nc1SCC(=O)N1CCOCC1`: the inhibition is -3.4%.
Consider `CC(=O)c1cc2c(cc1NC(=O)CN1CCCCCC1)OCO2`, for which the inhibition was 5.16%.
With `O=S(=O)(c1ccccc1)N(CC(O)CN1CCCCC1)c1ccccc1` (centres undefined), the inhibition is -1.97%.
On to `ONC(=Nc1ccccc1)c1ccccc1Cl`, for which the inhibition is 24.2%.
On to `COc1ccc(N2CCN(C(c3cc4ccc(C)cc4[nH]c3=O)c3nnnn3C3CCCC3)CC2)cc1` (centres undefined), for which the inhibition is -0.59%.
Regarding `O=C(CSc1nnc(-c2cccs2)n1-c1ccccc1)N1CCN(C(=O)c2ccco2)CC1`, the inhibition is 37.9% (active).
Regarding `Cc1ccc(-c2noc(CSc3nnnn3-c3ccccc3)n2)cc1`, the inhibition was 48.9% (active).
As for `O=C(c1ccco1)N1CCN(C(=O)C2c3ccccc3Oc3ccccc32)CC1`, the figure is 0.85%; as for `CCOC(=O)c1c(NC(=O)c2ccc(N3CCOCC3)c([N+](=O)[O-])c2)sc(C)c1C`, 3.45%.
Consider `O=C1N(Cc2ccc3c(c2)OCO3)c2ccccc2C1(O)c1c[nH]c2ccccc12` (centres undefined), for which the inhibition was 38.7% (active).
As to `CN(CC#CCC(c1ccccc1)c1ccccc1)C(C)(C)C`, the inhibition is 15.3%.

Usually inhibition stands for the relative decrease from the control value, in per cent.
